MEX-5 binding – MEX-5 zinc finger RNA-binding disruptors – biochemical, C. elegans, fluorescence polarization, MLPCN library, primary screen. MEX-5/FITC-TCR2 RNA binding; active compounds read low. hit rate 0.38% among 300,000. activity score (negative = inhibition of binding), % at 10 µM;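 active = inhibition past about -25% in most replicates, and total fluorescence under double the plate's negative control median, limit read from the data; inconclusive = replicates evenly split on the limit, or fluorescence at least double controls; inactive = too little inhibition in most replicates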;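 note: 0% = DMSO and -100% = 5 µM competing unlabeled TCR2 RNA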
GLD-1 TGE inh – GLD-1/TGE RNA complex disruptors, primary screen, biochemical, fluorescence polarization | Female germline-specific tumor suppressor gld-1 (Caenorhabditis elegans), Q17339 | purified GLD-1 + fluorescein TGE RNA | inhibition, % at 5.96 µM | hit rate 0.44% among 320,000;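 active = percent inhibition above a per-plate cutoff, the plate mean of test compounds plus 3 SD, cut at about 30% in these data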;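 note: 0% = DMSO wells with GLD-1 and probe and 100% = wells lacking GLD-1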
Target sequence (Q17339 whole entry, looked up): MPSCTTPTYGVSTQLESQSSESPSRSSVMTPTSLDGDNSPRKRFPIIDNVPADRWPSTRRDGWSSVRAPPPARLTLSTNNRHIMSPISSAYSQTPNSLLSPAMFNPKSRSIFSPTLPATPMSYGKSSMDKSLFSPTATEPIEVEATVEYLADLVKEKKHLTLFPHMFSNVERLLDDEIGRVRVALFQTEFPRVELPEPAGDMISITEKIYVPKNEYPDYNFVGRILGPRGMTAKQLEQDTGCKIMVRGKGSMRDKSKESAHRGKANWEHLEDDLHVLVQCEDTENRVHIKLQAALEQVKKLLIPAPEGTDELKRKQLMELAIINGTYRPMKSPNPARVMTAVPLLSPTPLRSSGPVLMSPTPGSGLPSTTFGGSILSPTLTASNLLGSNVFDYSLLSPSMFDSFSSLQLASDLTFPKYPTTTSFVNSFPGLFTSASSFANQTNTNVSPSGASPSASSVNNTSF
EBV gp42 block – Epstein-Barr virus gp42 inhibitors, primary screen, biochemical, uHTS, fluorescence polarization. Glycoprotein 42 (Epstein-Barr virus (strain AG876)), Q1HVG2. Fluorescence polarization binding assay, mP read-out. inhibition, % (tested at 21.74 µM). hit rate 0.42% among 220,000; in the data active = inhibition above about 50%
Target sequence (Q1HVG2 whole entry, looked up): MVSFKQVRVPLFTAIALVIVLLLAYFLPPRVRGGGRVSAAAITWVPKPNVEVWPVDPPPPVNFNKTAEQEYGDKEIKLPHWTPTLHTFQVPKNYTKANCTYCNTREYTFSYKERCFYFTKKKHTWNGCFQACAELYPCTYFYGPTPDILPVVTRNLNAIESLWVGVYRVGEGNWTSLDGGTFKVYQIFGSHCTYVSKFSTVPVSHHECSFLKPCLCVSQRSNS
BCLXL inh – inhibitors of human Bcl-xL, primary screen, biochemical, fluorescence polarization, HTS | GST-Bcl-xL / FITC-Bim BH3 peptide fluorescence polarization | AID 2129, 2009 | inhibition, % at 10.9 µM | Bcl-2-like protein 1 (Homo sapiens), Q07817 | hit rate 0.7% among 320,000;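 active = inhibition above the mean of all tested compounds plus 3 SD, cutoff set per campaign, cut at about 30% in these data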;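 note: 0% = DMSO wells and 100% = unlabeled Bim-BH3 peptide competitor; inhibitors lower millipolarization by displacing the labeled peptide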
MCL1-BIM inh – inhibitors of MCL1 binding to BIM-BH3, primary screen, biochemical, fluorescence polarization | Induced myeloid leukemia cell differentiation protein Mcl-1 (Homo sapiens), Q07820 | GST-MCL1 / FITC-Bim-BH3 fluorescence polarization | inhibition, % at 10.9 µM | hit rate 0.68% among 320,000;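 active = inhibition above the mean inhibition of all tested compounds plus 3 SD, set per campaign, cut at about 40% in these data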;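 note: 0% = DMSO wells and 100% = unlabeled Bim-BH3 peptide control; higher means more loss of mP so more displacement of Bim peptide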
eLon inh – inhibitors of E. coli Lon protease, primary screen, biochemical, fluorescence polarization; P0A9M0; purified E. coli Lon protease; inhibition, % at 7.94 µM; hit rate 0.42% among 360,000; AID 602123, 2011; in the data active = inhibition above about 13%, passing the limit was not always enough;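 note: 0% = enzyme with probe and DMSO and 100% = no enzyme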
BCLXL inh confirm – Bcl-xL inhibitors blocking Bim BH3 binding, confirmation, counter-screen for MCL1 inhibitor project, biochemical, fluorescence polarization | shares compounds with MCL1-BIM inh | hit rate 54% among 1,700 | inhibition, % at 10.9 µM | GST-Bcl-xL / FITC-Bim BH3 peptide FP binding;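 active = inhibition above a cutoff equal to the mean inhibition of all tested compounds plus 3 SD, cut at about 30% in these data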;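 note: 0% = DMSO wells and 100% = unlabeled Bim BH3 control peptide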
MCL1 inh confirm – inhibitors of MCL1 binding to BIM-BH3, confirmation, biochemical, fluorescence polarization, triplicate. shares compounds with MCL1-BIM inh. GST-MCL1 / FITC-Bim-BH3 fluorescence polarization. inhibition, % at 10.9 µM. hit rate 61% among 1,700. AID 2168, 2009;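 active = inhibition above the average of all tested compounds plus 3 SD, cut at about 40% in these data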;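 note: 0% = DMSO wells and 100% = unlabeled Bim-BH3 control peptide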
* = called active by the depositor; ? = inconclusive; . = not tested or not shown; + = active, no number. Only some compounds are listed: those with a hit (about 1.5% of all), similar ones and a draw of the others.

SMILES	MEX-5 binding	GLD-1 TGE inh	EBV gp42 block	BCLXL inh	MCL1-BIM inh	eLon inh	BCLXL inh confirm	MCL1 inh confirm
CCCCOc1ccc(C(=O)NNC(=O)C2C3C=CC(C3)C2C(=O)O)cc1 (stereo unspecified)	0.6	-1.1	.	1.6	5.4	0.3	.	.
COCCCNc1c2c3c(cccc3[nH]c1=O)C(=O)c1ccccc1-2	.	74.8*	-88.1	116.9*	124.2*	-38.2	126.3*	136.9*
COC(=O)C1=C(C)N(CCCC(=O)O)C(=O)NC1c1cc2c(cc1[N+](=O)[O-])OCO2 (stereo unspecified)	-14.6	26.9	-13.8	53.5*	51.7*	12.9	6.4	2.3
Cc1ccc(Oc2c(CO)c(-c3ccccc3)nn2C)cc1	0.9	9.0	-0.8	2.1	47.7*	-1.3	1.9	1.3
COc1ccc(S(=O)(=O)N(C(=O)c2ccco2)c2cc3sc(=O)oc3c3ccccc23)cc1	3.0	4.9	-0.8	16.9	44.5*	8.8	1.1	-3.5
CCCc1nc2ccc(C)cn2c1Cc1ccc(C)cc1	.	.	.	.	.	-21.0	.	.
Cc1ccc2[nH]c(=O)c3cc(C(=O)NC(C)C)sc3c2c1	-0.3	154.6*	.	137.8*	166.7*	-6.0	20.5	19.9
CC(=O)c1ccc(NC(=O)c2ccc3nc(-c4ccco4)c(-c4ccco4)nc3c2)cc1	-5.8	12.5	98.9*	39.3*	80.2*	-6.3	36.0*	80.7*
COc1ccc(C(=O)C2CCCN(Cc3c[nH]c4ccccc34)C2)c(OC)c1 (stereo unspecified)	-2.8	-3.2	-8.8	1.9	-0.8	-3.3	.	.
CC(=O)OCCCNc1cc(SCc2ccco2)c2nonc2c1[N+](=O)[O-]	-3.7	-0.6	-3.7	22.1	44.5*	8.0	28.7	45.8*
Cc1ccc(C(=O)O)cc1N1C(=O)c2cccc3c([N+](=O)[O-])ccc(c23)C1=O	-24.2	50.4*	.	81.7*	101.7*	14.0	47.4*	75.6*
CCn1c(SCC(=O)Nc2cc(C)on2)nnc1-c1ccco1	-1.4	-0.8	-4.3	2.6	-2.4	1.5	.	.
CCc1csc(CCNC(=O)C2CCC(=O)N(Cc3cccc(C(F)(F)F)c3)C2)n1 (stereo unspecified)	0.1	0.3	.	4.3	13.1	-8.2	.	.
OCCCc1nc2n(n1)C(c1ccccc1)C=C(c1ccc(F)cc1)N2 (stereo unspecified)	-1.0	5.8	24.9	9.7	7.1	-7.3	.	.
COCCCNC(=O)c1ccccc1Oc1ccccc1	-1.3	-0.4	-14.2	11.9	-4.5	-4.2	.	.
O=C(Nc1cccc(C(=O)O)c1)/C(=C\c1cccc([N+](=O)[O-])c1)NC(=O)c1ccc(Br)cc1	.	.	.	.	.	3.6	.	.
Cc1cc2ccccc2n1CCNC(=O)C(C)C	0.2	96.4*	12.3	75.5*	84.4*	4.5	25.0	35.0
CCOC(=O)c1ccccc1NS(=O)(=O)c1ccc(OCC)cc1	-0.1	13.6	-8.8	2.8	-6.1	-9.5	.	.
CCN(CC)S(=O)(=O)c1ccc(C(=O)OCCN2C(=O)c3cccc4c(N5CCOCC5)ccc(c34)C2=O)cc1	?	13.2	133.0*	23.4	13.6	2.3	.	.
Nc1ccc(C(=O)OCCc2ccccc2)cc1	0.7	8.4	.	0.9	2.9	10.9	.	.
Cc1ccc(S(=O)(=O)CCC(=O)OCC(=O)Nc2cc(C)on2)cc1	0.6	183.2*	-6.3	+	+	-3.5	9.3	-0.6
COc1ccccc1-c1cnc(C(O)c2cccc(F)c2)[nH]1 (stereo unspecified)	.	.	.	.	.	-4.5	.	.
CCCCCCCCCCCC1=C(O)C(=O)C=C(O)C1=O	-0.8	3.6	.	8.4	52.4*	4.2	45.8*	75.5*
Cc1ccc(C)n1-c1sc2c(c1C(=O)O)CCCC2	-1.3	-5.8	3.2	20.2	70.3*	-6.4	16.9	49.0*
CC(NC(=O)c1cc2sccc2n1C)c1ccc2c(c1)OCCO2 (stereo unspecified)	3.4	8.0	-15.1	3.5	178.2*	-9.7	1.1	3.7
SMILES	MEX-5 binding	GLD-1 TGE inh	EBV gp42 block	BCLXL inh	MCL1-BIM inh	eLon inh	BCLXL inh confirm	MCL1 inh confirm
O=C1CCCN1CCCN1CC(C(=O)N(CCO)Cc2ccccc2)CCC1=O (stereo unspecified)	0.0	-4.9	.	-0.5	-1.2	-6.8	.	.
COc1ccc2[nH]c3c(c2c1)CCNC3c1ccc([N+](=O)[O-])o1 (stereo unspecified)	-50.3*	37.2*	.	87.2*	96.1*	11.3	79.4*	101.3*
COc1ccc2nc3ccccc3nc2c1NC(=O)c1ccc(Cl)cc1	-31.2*	-2.7	45.6	49.5*	104.5*	-27.2	81.5*	105.0*
Cc1ccc(-c2ccc(/C=C(\C#N)C(N)=S)n2C)cc1	.	-32.6	-3.4	67.4*	68.2*	-23.2	9.2	3.7
N#C/C(=C\c1cccnc1)C(=O)Nc1ccc(C(=O)O)cc1	-0.8	4.0	-4.6	3.7	2.6	5.4	.	.
C=CCn1c(CSc2ccccc2[N+](=O)[O-])n[nH]c1=S	-1.5	-0.1	.	17.9	45.5*	-5.4	28.0	46.2*
COc1cccc2c1C(=O)c1c(O)c3c(c(O)c1C2=O)C[C@@](O)(C(=O)CO)C[C@@H]3O[C@H]1C[C@H](N)[C@@H](O)[C@H](C)O1	?	+	.	+	+	+	+	+
CCN(CC)S(=O)(=O)c1ccc(C)c(NC(=O)COC(=O)C=C(C)C)c1	-3.7	0.8	-17.5	0.4	-5.7	4.7	.	.
O=C(C[n+]1cc(Br)cc2ccccc21)c1ccc(Cl)cc1	2.3	-35.9	.	84.1*	85.9*	-18.7	23.4	35.3
CCCCc1nnc(NC(=O)CSCc2cc(=O)n3cc(C)sc3n2)s1	0.4	2.9	.	5.8	4.1	-2.6	.	.
CC(C)(C)c1ccc(NC(=O)c2c(F)cccc2Cl)cc1	4.1	9.4	-1.1	4.1	3.8	-0.1	.	.
Cc1ccc(N=Cc2cc(Cc3ccccc3Cl)cc([N+](=O)[O-])c2O)c(O)c1	-10.1	-2.7	-2.0	43.8*	47.3*	-3.0	7.0	47.2*
O=C(NCc1ccccc1)c1ccc2nc(-c3ccco3)c(-c3ccco3)nc2c1	-1.2	15.1	2.3	46.1*	81.2*	5.0	42.5*	69.4*
CCOc1ccc(C(=O)N2CCSC2=S)cc1	0.9	5.9	-12.1	0.2	0.3	-5.4	.	.

High-throughput results deposited in PubChem by several laboratories.
